In PubChem BioAssay AID504773 (Broad Institute, 2011):
Entries with a potency or affinity are not part of this list. Calls of active or inactive are those of the source.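 Rule for the calls: active = polarization signal falls with dose and the fitted half-maximal concentration is at or below ten times the sample's top valid dose; inconclusive = flat curve at 30 to 70% inhibition, or poor fit; inactive = signal rises, flat within 30%, or potency beyond limit.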

Target: Golgi-associated PDZ and coiled-coil motif-containing protein (Homo sapiens) (UniProt Q9HD26)
Experiment: potency against CAL PDZ-peptide interaction – biochemical, fluorescence polarization, Cerulean-tagged CAL PDZ, cherry-picks, dose response (AID 504773)
Details: CAL PDZ-peptide binding, 1 h; series mostly up to 50 µM

outcome, inactive:
Cc1c(NC(=O)CN2CCC(C(N)=O)CC2)cccc1[N+](=O)[O-]
C=CCOC(=O)C1=C(C)Nc2nc3ccccc3n2C1c1ccncc1 (stereo not drawn)
CC(c1ccccc1)N1CCN(C(=O)CCl)CC1 (stereo not drawn)
Cc1ccc2nc(-c3cccc(Br)c3)cc(C(=O)NC3=NCCS3)c2c1
O=C(c1ccccc1Cl)N(Cc1ccc(Cl)c(Cl)c1)N1C(=O)CCCC1=O
CCN(CC)CCC(=O)N1c2ccccc2CCc2ccc(NC(=O)OC(C)C)cc21
CC1CCC(NC(=O)c2ccc3c(c2)S(=O)(=O)c2ccccc2C3=O)CC1 (stereo not drawn)
CC1CCN(c2nc3c(c(=O)n(C)c(=O)n3C)n2CCSc2nc3ccccc3s2)CC1
CCOC(=O)Cn1ncn(-c2ccc(OC(F)(F)F)cc2)c1=O
Cc1nc(Cl)sc1C(=O)Nc1cc(F)cc(F)c1
O=[N+]([O-])c1ccccc1/C=N/Nc1nc(N2CCCC2)nc(N2CCCC2)n1
O=C(NCc1ccccc1)C1CCCN(c2nc3ccsc3c(=O)s2)C1 (stereo not drawn)
Cc1nn2c3ccccc3nc2c2ccccc12
C(=N\N1CCOCC1)/c1nc(-c2ccccc2)n2ccccc12
CCC(=O)c1cn(CC(=O)Nc2cccc(C)c2C)c2ccccc12
CN1CC(=O)N(CC(=O)Nc2ccc(Br)cc2F)C1=O
O=[N+]([O-])c1ccccc1S(=O)(=O)NC1CCCCCCC1
O=C(OCc1ccc(Br)cc1)c1cccnc1
